“And” between values parts separate entries of the source, which are not always exact repeats. Identical values can stand only once. Inconclusive results are not listed. Entries that show only a call come without a potency. A structure can be active in one record and inactive in another. The source made the active and inactive calls. Calls follow the shape of the dose curve; as a rule, active = well fitted curve in the direction sought with a large enough effect in the repeat runs; inconclusive = weak or mixed curves; inactive = no such curve, though single readings can be large; an effect the other way counts as inactive or inconclusive.
Test: qHTS assay to identify small molecule antagonists of the retinoic acid receptor (RAR) signaling pathway (AID 1159552; also: nearly all actives have a fitted effect of over 50% in size)
Details: C3RL4 RARE luciferase reporter, retinol-stimulated, 6 h; series mostly up to 92.4 µM; activity, negative = inhibition: at the top concentration
In short: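 Retinol signaling pathway inhibitors screened in C3RL4 RARE-luciferase reporter cells seeded overnight at 37 C, then compounds added with 1 uM (final) retinol as pathway substrate. After 6 hr at 37 C, luciferase luminescence read after 30 min at room temperature.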

Row | SMILES | activity, negative = inhibition | Potency
1 | Oc1c(Cl)ccc(Cl)c1Cl | -10.8% (inactive) | 
2 | CC(=O)OC(C)C |  | inactive
3 | CC/C=C\C/C=C\C/C=C\CCCCCCCC(=O)O | 3.95% (inactive) | 
4 | CC(=O)Nc1ccc2c(c1)Cc1cc(NC(C)=O)ccc1-2 |  | inactive

Test: qHTS assay to identify small molecule agonists of the retinoic acid receptor (RAR) signaling pathway (AID 1159553); also: potency is read from the fitted curve at half-maximal effect
Details: C3RL4 RARE luciferase reporter, agonist, 6 h; activation: at 73.3 µM (top of the series) unless noted
In short: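 Agonist activity was scored in C3RL4 cells bearing a retinoic acid response element luciferase construct. Cells were treated with compounds for 6 hr at 37 C, and luciferase signal was measured as luminescence.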

Row | SMILES | Potency | activation
5 | Oc1c(Cl)ccc(Cl)c1Cl | inactive | 
6 | CC(C)[N+](C)(CCOC(=O)C1c2ccccc2Oc2ccccc21)C(C)C | inactive | 
7 | CNC[C@H](O)c1ccc(O)c(O)c1 | inactive | 
8 | OCCNCCO |  | -0.0319% (inactive)
9 | CCc1cccc2c3c([nH]c12)C(CC)(CC(=O)O)OCC3 (stereo not given) | inactive | 
10 | O=Cc1ccccc1C=O |  | -1.95% (inactive)
11 | OC[C@@H](O)[C@@H](O[C@@H]1O[C@H](CO)[C@H](O)[C@H](O)[C@H]1O)[C@H](O)[C@@H](O)CO | inactive | 
12 | CC(C)(C)c1cccc(C(C)(C)C)c1O | inactive | 
13 | C=CCCCCCCCCCC | inactive | 
14 | C=CC(=O)OCCCC | inactive | 
15 | O=C(O)c1ccc(O)cc1 | inactive | 
16 | Nc1cc(Cl)c(N)c(Cl)c1 | inactive | 
17 | CCCCCC1C(=O)CCC1CC(=O)OC (stereo not given) | inactive | 
18 | COCCOCCOCCO | inactive | 
19 | CN(Cc1cnc2nc(N)nc(N)c2n1)c1ccc(C(=O)N[C@@H](CCC(=O)O)C(=O)O)cc1 | inactive | 
20 | O=[Se](O)O | inactive | 
21 | CC(=O)OC(C)C | inactive | 
22 | CC/C=C\C/C=C\C/C=C\CCCCCCCC(=O)O |  | 0.206% (inactive)
23 | CC[C@]12CCCN3CCc4c(n(c5ccccc45)[C@@](O)(C(=O)OC)C1)[C@@H]32 | inactive | 
24 | CC(=O)Oc1c(C)c(C)c2c(c1C)CC[C@@](C)(CCC[C@H](C)CCC[C@H](C)CCCC(C)C)O2 |  | -1.36% (inactive)
25 | CC(=O)Nc1ccc2c(c1)Cc1cc(NC(C)=O)ccc1-2 | 30.6 µM (active) | 
26 | CC(=O)[C@@]1(O)CC[C@H]2[C@@H]3C[C@H](C)C4=CC(=O)C=C[C@]4(C)[C@@]3(F)[C@@H](O)C[C@@]21C | inactive | 
27 | Cc1ccc([N+](=O)[O-])c(C)c1 | inactive | 
28 | C=CC(C)(O)CCC=C(C)C (stereo not given) | inactive | 

Test: qHTS assay to identify small molecule antagonists of the estrogen related receptor signaling pathway with the pleiotropic PPARgamma coactivator (PGC) cell viability counter screen (AID 1224822;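 also: viability read after 17.5 h compound exposure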)
Details: ERR/PGC reporter cell line viability counter screen; series mostly up to 46.1 µM; viability change, negative = cytotoxic: at the top concentration
In short: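 Seed PGC/ERR cells (2,000/well); incubate 6 h at 37 C/5% CO2; pin-transfer compounds in DMSO; incubate 17.5 h at 37 C; add CellTiter-Fluor; after 30 min read fluorescence.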

Row | SMILES | viability change, negative = cytotoxic
29 | CC(C)[N+](C)(CCOC(=O)C1c2ccccc2Oc2ccccc21)C(C)C | 8.09% (inactive)
30 | CNC[C@H](O)c1ccc(O)c(O)c1 | 5.91% (inactive)
31 | CCc1cccc2c3c([nH]c12)C(CC)(CC(=O)O)OCC3 (stereo not given) | 9.77% (inactive)
32 | CN(Cc1cnc2nc(N)nc(N)c2n1)c1ccc(C(=O)N[C@@H](CCC(=O)O)C(=O)O)cc1 | -4.1% (inactive)

Test: qHTS assay to identify small molecule antagonists of the estrogen related receptor (ERR) signaling pathway from Tox21 library - cell viability counter screen (AID 1224834); also: nearly all actives have a fitted effect of over 30% in size; also: potency is read from the fitted curve at half-maximal effect
Details: ERR reporter cells viability, CellTiter-Fluor, 17.5 h; series mostly up to 92.4 µM; viability change, negative = cytotoxic: at the top concentration
In short: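 Cytotoxicity of test substances is gauged in the same ERR cells used for the antagonist screen, after 17.5 h of compound treatment at 37 C, by CellTiter-Fluor fluorescence measured after 30 min.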

Row | SMILES | Potency | viability change, negative = cytotoxic
33 | COC(=O)C(C)Oc1ccc(Oc2ncc(C(F)(F)F)cc2Cl)cc1 (stereo not given) | inactive | 
34 | c1ccc2c(c1)ccc1ncccc12 | inactive | 
35 | CC(C)=CCO | inactive | 
36 | O=S1(=O)CCCO1 | inactive | 
37 | Oc1c(Cl)ccc(Cl)c1Cl | inactive | 
38 | CC(C)[N+](C)(CCOC(=O)C1c2ccccc2Oc2ccccc21)C(C)C | inactive | 
39 | CC(=O)Oc1ccc(C(c2ccc(OC(C)=O)cc2)c2ccccn2)cc1 |  | -4.14% [at 42.5 µM] (inactive)
40 | CNC[C@H](O)c1ccc(O)c(O)c1 |  | 2.34% [at 19 µM] (inactive)
41 | OCCNCCO | inactive | 
42 | C=CN1CCCC1=O | inactive | 
43 | CCc1cccc2c3c([nH]c12)C(CC)(CC(=O)O)OCC3 (stereo not given) | inactive | 
44 | O=Cc1ccccc1C=O | 54.5 µM (active) and inactive | 
45 | OC[C@@H](O)[C@@H](O[C@@H]1O[C@H](CO)[C@H](O)[C@H](O)[C@H]1O)[C@H](O)[C@@H](O)CO | inactive | 
46 | CC(C)(C)c1cccc(C(C)(C)C)c1O |  | -4.23% (inactive)
47 | CN(C)C | inactive | 
48 | C=CCCCCCCCCCC | inactive | 
49 | CC1(C)OC(=O)NC1=O | inactive | 
50 | C=CC(=O)OCCCC | inactive | 
51 | O=C(O)c1ccc(O)cc1 | inactive | 

Row | SMILES | Potency | viability change, negative = cytotoxic
52 | Nc1cc(Cl)c(N)c(Cl)c1 | inactive | 
53 | CCCCCC1C(=O)CCC1CC(=O)OC (stereo not given) | inactive | 
54 | COCCOCCOCCO | inactive | 
55 | Cc1ccc(S(=O)(=O)NCl)cc1 | inactive | 
56 | Cc1ccc(C(C)(C)C)c(O)c1 |  | -13.9% (inactive)
57 | O=[Se](O)O |  | -9.9% [at 19 µM] (inactive)
58 | CC(=O)OC(C)C | inactive | 
59 | CC/C(=C(/CC)c1ccc(O)cc1)c1ccc(O)cc1 | 60.6 µM (active) and inactive | 
60 | Nc1ccc2c(O)cc(S(=O)(=O)O)cc2c1 | 27.3 µM (active) and 30.6 µM (active) | 
61 | CC/C=C\C/C=C\C/C=C\CCCCCCCC(=O)O | inactive | 
62 | CC[C@]12CCCN3CCc4c(n(c5ccccc45)[C@@](O)(C(=O)OC)C1)[C@@H]32 |  | 0.3% [at 42.5 µM] (inactive)
63 | CC(=O)Oc1c(C)c(C)c2c(c1C)CC[C@@](C)(CCC[C@H](C)CCC[C@H](C)CCCC(C)C)O2 | inactive | 
64 | COc1cc([C@H]2Oc3cc([C@H]4Oc5cc(O)cc(O)c5C(=O)[C@@H]4O)ccc3O[C@@H]2CO)ccc1O | 48.4 µM (active) and inactive | 
65 | CC(=O)Nc1ccc2c(c1)Cc1cc(NC(C)=O)ccc1-2 | inactive | 
66 | CN(C)CCCN1c2ccccc2Sc2ccc(Cl)cc21 | 54.5 µM (active) and 26.6 µM (active) | 
67 | CC(=O)[C@@]1(O)CC[C@H]2[C@@H]3C[C@H](C)C4=CC(=O)C=C[C@]4(C)[C@@]3(F)[C@@H](O)C[C@@]21C |  | -3.28% [at 42.5 µM] (inactive)
68 | Cc1ccc([N+](=O)[O-])c(C)c1 | 17.2 µM (active) and inactive | 
69 | CC(=O)[C@H]1CC[C@H]2[C@@H]3CC=C4C[C@@H](O)CC[C@]4(C)[C@H]3CC[C@]12C | inactive | 
70 | C=CC(C)(O)CCC=C(C)C (stereo not given) | inactive | 
